Compounds with a hit are over-represented: about 2.3% of the library has one in this group of screens.
Jurkat NFkB inh: lowers PMA/ionomycin-induced NF-kB signal in Jurkat cells; inhibition, % at 4 µM; PMA/ionomycin-induced NF-kB luciferase reporter, luminescence; AID 435003; 330,000 compounds, 0.53% hits; in the data active means inhibition above about 50%
TRPM1 prom inh: inhibitors of MITF-driven TRPM1 promoter in melanoma cells; 330,000 compounds, 0.83% hits; SK-MEL-5 TRPM1 promoter luciferase, 24 h; AID 488899; inhibition, % at 12.5 µM;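 active means mean inhibition across replicates of 60% or more, whatever share of single replicates reaches that level; inconclusive means some that reach 60%, reason not given; inactive means mean inhibition across replicates below 60%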
697 NFkB inh: inhibitors of the PMA/ionomycin-induced NF-kB reporter in 697 B cells. AID 435022. inhibition, % at 4 µM. 330,000 compounds, 0.33% hits. 697 B-cell NF-kB luciferase reporter, 16 h; in the data active means inhibition above about 35%
LMP1 NFkB inh: Epstein-Barr LMP1 NF-kappaB reporter inhibition; LMP1-induced NF-kappaB luciferase reporter cells, luminescence; inhibition, % at 12.5 µM; 350,000 compounds, 0.69% hits; AID 504558; in the data active means inhibition above about 41%; inconclusive means no clear call, values can overlap the other calls
Shn3 inh set2: Schnurri-3 reporter inhibition in Clone20 osteoblasts | Clone20 osteoblast Shn3 3'UTR firefly luciferase, 24 h | inhibition, % at 12.5 µM | AID 588674 | 360,000 compounds, 0.52% hits;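 active means mean inhibition of at least 75% with every replicate also reaching 75%; inconclusive means mean inhibition at least 75% but some replicate below; inactive means mean inhibition below 75%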
Gli-Sufu block: Gli-Sufu pathway antagonism; Sufu-KO-LIGHT fibroblasts, Gli luciferase reporter luminescence; inhibition, % at 5 µM; 340,000 compounds, 0.74% hits;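 active means inhibition above about 55%, limit read from the data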
697 NFkB conf: inhibitors of the PMA/ionomycin-induced NF-kB reporter in 697 B cells, retest. shares compounds with 697 NFkB inh. 697 B-cell NF-kB luciferase, 16 h. inhibition, % at 4 µM. 2,000 compounds, 35% hits. AID 449746; in the data active means inhibition mostly above about 28%, no sharp cut-off; inactive means mostly below about 22%
Each line names hits and unclear results; the compound was inactive in the other large screens (follow-up assays come after a bar, where shown).

CCCN(CC(=O)Nc1ccc(F)c(F)c1F)C(=O)c1ccc2c(c1)NC(=O)CS2	none
CC(=O)NS(=O)(=O)c1ccc(NC(=O)c2ccccn2)cc1	none
CCCCCCCN(C(=O)CCl)c1cccc(C)c1	none
CNC(=O)NC1CCCCc2sccc21 (stereo not drawn)	none
O=C(NNc1ccccc1[N+](=O)[O-])Nc1ccc(Cl)c(Cl)c1	none
COc1cc(/C=N/NC(=O)c2cc(-c3cccs3)nc3ccccc23)ccc1O	none
Cc1ccc(/C=C2\SC(=S)N(CCC(=O)NNC(=O)c3ccncc3)C2=O)cc1	697 NFkB inh 43.8 (no result: TRPM1 prom inh, LMP1 NFkB inh) | 697 NFkB conf 30.7
O=C(CCCN1C(=O)S/C(=C\c2ccccc2)C1=O)NNC(=O)c1ccccc1O	TRPM1 prom inh 71.0, 697 NFkB inh 67.4, LMP1 NFkB inh inconclusive | 697 NFkB conf 50.0
CCOC(=O)Cc1csc(NC(=O)c2ccc(S(=O)(=O)N3CCCCC3)cc2)n1	none
C#Cc1ccc(CN2CCC(Oc3cc(C(=O)NC4CC4)ccc3OC)CC2)cc1	none
Cc1ccc(NC(=O)C2CC(=O)N(C(C)C)C2)cc1Cl (stereo not drawn)	none
COC(=O)c1cc(NC(=O)Nc2cc(OC)ccc2OC)cc(C(=O)OC)c1	697 NFkB inh 39.1 | 697 NFkB conf 33.7
O=C(CN1C(=O)c2ccccc2S1(=O)=O)c1ccccc1Cl	TRPM1 prom inh 77.6, 697 NFkB inh 54.4, LMP1 NFkB inh 67.3 (no result: Gli-Sufu block) | 697 NFkB conf 36.7
Cc1cnc(C(=O)OCC(=O)Nc2oc(-c3ccccc3)c(-c3ccccc3)c2C#N)cn1	none
Cc1nn(-c2ccccc2)c(C)c1NC(=O)COC(=O)CCOc1ccccc1	none
Cn1nc(-c2ccc(Cl)cc2)c2cc(C(=O)N3CCCC3)sc21	697 NFkB inh 56.5 | 697 NFkB conf 43.2
Cc1ccc2nc(C)cc(N/N=C/c3cccc(O)c3)c2c1	none
CCOC(=O)C1CCN(c2ncnc3c2cnn3-c2ccc(OC)cc2)CC1	697 NFkB inh 47.1 | 697 NFkB conf 36.5
N/C(=N\OC(=O)c1cc(Br)ccc1Cl)c1ccccn1	none
Cc1ccc(C)c(S(=O)(=O)N2CCCCC2CCNC(=O)C(=O)NCc2cccnc2)c1 (stereo not drawn)	none
Cc1ccc2cc(CN(Cc3ccc4c(c3)OCO4)Cc3nnnn3Cc3ccco3)c(=O)[nH]c2c1C	none
O=C(O)C1CC=CCC1C(=O)Nc1ccc(S(=O)(=O)N2CCCc3ccccc32)cc1 (stereo not drawn)	none | 697 NFkB conf inactive
Cc1ccc(CNc2nc3ccccc3s2)s1	none | 697 NFkB conf inactive
COC(=O)CCCC1=CC2=CC(=O)C(C)(OC(=O)c3cccs3)C(=O)C2=CN1c1ccccc1 (stereo not drawn)	none
Cc1ccnc(NC(=O)c2cc3ccccc3oc2=O)c1	none
N/C(=N/OC(=O)c1cccc([N+](=O)[O-])c1)c1cccc([N+](=O)[O-])c1	none
Cc1ccsc1C(=O)OCC(=O)Nc1ccc(Cl)cc1C(F)(F)F	none
COCCN(Cc1nc(-c2ccc(-c3ccccc3)cc2)oc1C)C(C)C	none | 697 NFkB conf inactive
O=C(NCc1ccccc1)C(c1ccncc1)N(C(=O)c1csnn1)c1ccccc1F (stereo not drawn)	none
Cc1ccccc1Nc1nc(N)c2ccccc2n1	none
CC1=CC(C)(C)Nc2ccc(OC(=O)CCN3C(=O)c4ccccc4C3=O)cc21	697 NFkB inh 41.3 | 697 NFkB conf inactive
COc1ccc(NC(=O)C2=CC(c3ccco3)=NS(=O)(=O)N2C)cc1	none
CCCCCCNC(=O)O[C@H]1Cn2c(=O)n(CCCCCC)c(=O)n2[C@@H]2CN(S(=O)(=O)c3ccc(C)cc3)C[C@]12O	none (no result: Jurkat NFkB inh, TRPM1 prom inh, 697 NFkB inh, Gli-Sufu block)
COc1ccc(OC)c(NC(=O)Nc2ccc(Cl)cc2)c1	none
CCN1CCN(CCCNC(=O)CS(=O)(=O)Cc2nc(-c3ccccc3C)oc2C)CC1	none
Nc1ccccc1C(=O)NC(=O)Nc1ccc(Oc2ncc(Br)cn2)c(Cl)c1	none (no result: Jurkat NFkB inh, 697 NFkB inh)
COc1ccc(Cc2nc3ccc(C(=O)NC(C)C)cc3o2)cc1	none (no result: Jurkat NFkB inh, 697 NFkB inh)
COc1ccc2nc(-c3ccc(F)cc3)sc2c1	none | 697 NFkB conf inactive
COc1ccc(CNC(=O)C23CN(Cc4ccccc4)CC2C(c2ccc([N+](=O)[O-])cc2)=NO3)cc1 (stereo not drawn)	none
CSCCC(NC(C)=O)C(=O)Oc1ccc2c3c(c(=O)oc2c1)CCCC3 (stereo not drawn)	none (no result: Jurkat NFkB inh, 697 NFkB inh)
N#Cc1ccccc1N/C=C/C(=O)c1ccc(Cl)cc1	none (no result: TRPM1 prom inh, LMP1 NFkB inh) | 697 NFkB conf inactive
Cc1ccc(N=Nc2c(N)nn(-c3ccccc3)c2N)cc1	none | 697 NFkB conf inactive
CC1=Nc2cc(C(=O)N3CCCC3)ccc2Sc2c(C)ccc(C)c21	none | 697 NFkB conf inactive
CC1CCCN(C(=O)c2ccc(NS(=O)(=O)c3ccc4[nH]c(=O)[nH]c4c3)cc2)C1 (stereo not drawn)	none
Cc1cc(N2CCC(C)CC2)n2ncc(-c3ccccc3)c2n1	none | 697 NFkB conf inactive
COc1nccnc1NS(=O)(=O)c1ccc(NCc2ccccc2O)cc1	none
O=C(CCCN1C(=O)/C(=C/c2ccccc2Cl)SC1=S)NNC(=O)c1ccccc1	697 NFkB inh 39.8 | 697 NFkB conf 41.9
COc1ccc(/C=C/C(=O)NCc2cn(C)nc2C)cc1COc1ccc(Br)cc1	none
CSCCC(NC(=O)OC(C)(C)C)C(=O)Oc1ccc2c(=O)c(-c3ccc4c(c3)OCCO4)coc2c1 (stereo not drawn)	none | 697 NFkB conf inactive
CCOC(=O)c1ccccc1NC(=O)CSc1nnnn1C1CCCCC1	none
CCOc1cc(/C=C(/C#N)c2nc3ccccc3[nH]2)ccc1Oc1ccc([N+](=O)[O-])cn1	697 NFkB inh 39.7 | 697 NFkB conf inactive
Cc1cccc(-c2nnc(NC(=O)c3ccc(Cl)cc3)o2)c1	none
CCCNC(=O)CSCc1nc(-c2ccc(SC)cc2)oc1C	697 NFkB inh 48.3 | 697 NFkB conf 42.2
Cc1c(CCO)c(=O)oc2n[nH]c(-c3ccccc3)c12	697 NFkB inh 35.3 | 697 NFkB conf 24.5
CCOC(=O)CSC1=C(C#N)C(c2ccc(Cl)cc2)CC(=O)N1 (stereo not drawn)	none
CCOc1ncccc1C(=O)Nc1nnc(C2CC2)s1	697 NFkB inh 38.9 | 697 NFkB conf inactive
COc1ccc(CNc2oc(COc3ccc(Cl)cc3)nc2C#N)cc1	none
Cc1ccccc1NC(=O)c1cc2ccccc2o1	none
COc1cc(NC(=S)NC(=O)c2ccc(C(C)(C)C)cc2)ccc1NC(=O)c1cccs1	none | 697 NFkB conf inactive
Cc1ccc(/C=C2\SC(=S)N(CCCC(=O)Nc3cccnc3)C2=O)cc1	697 NFkB inh 90.1, LMP1 NFkB inh 71.8 (no result: Gli-Sufu block) | 697 NFkB conf 99.3
CN1C(=O)CC(c2ccco2)Sc2ccccc21 (stereo not drawn)	697 NFkB inh 38.9 | 697 NFkB conf 29.2
Cc1ccc(C(=O)Nc2sc(C)c(-c3ccccc3)c2C(N)=O)cc1[N+](=O)[O-]	Gli-Sufu block 65.9 | 697 NFkB conf inactive
CCN1C(=O)Nc2cccc3cccc1c23	697 NFkB inh 37.4 (no result: Shn3 inh set2) | 697 NFkB conf 36.3
O=C(NCC1(N2CCCCC2)CCCCC1)c1ccc(NS(=O)(=O)c2ccccc2)cc1	none
COc1cccc(NC(=O)N2CCC(C(=O)Nc3ccc(C)cc3C)CC2)c1	697 NFkB inh 35.1 | 697 NFkB conf inactive
COc1ccc(COc2cc(-c3cccc(OC)c3)nc3ccc(NC(C)=O)cc23)cc1	none
Cc1cc(C(=O)NC2CCCc3c2cnn3-c2cccc(C)c2C)no1 (stereo not drawn)	none | 697 NFkB conf inactive
